Drawing on PubChem BioAssay (NCI), this text covers growth inhibition for 21 compounds.

Compounds without any hit were thinned out: in the full panel of roughly 79,000, 15% have a hit. Unmarked numbers belong to inactive results. Calls of active or inactive are those of the source. Rule as the data show it: active = growth inhibition above about 70%; inactive = the rest.

Assay [1] is described as follows: NCI Yeast Anticancer Drug Screen. Data for the rad50 strain (AID 155).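 Also: 0% = growth of vehicle-only cultures of the same strain.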 To be noted: S. cerevisiae rad50 strain growth inhibition; at 50.0 µM; stronger effect = higher value. The gist of the method:
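Inhibition values express reduced yeast growth in compound-treated cultures relative to vehicle-treated controls.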

Assay [2] in a line: NCI Yeast Anticancer Drug Screen. Data for the mec2-1 strain (AID 157). To be noted: S. cerevisiae mec2-1 strain, at 50.0 µM, stronger effect = higher value. The gist of the method:
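Compounds were applied to mec2-1 yeast cells. Their growth was then compared with that of vehicle-treated cultures to give growth inhibition.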

A short description of assay [3]: NCI Yeast Anticancer Drug Screen. Data for the sgs1 mgt1 strain (AID 161).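 Also: 0% = growth of cultures given vehicle only.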 As to conditions: S. cerevisiae sgs1 mgt1 strain, at 50.0 µM, stronger effect = higher value. The gist of the method: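 Percent growth inhibition was derived by comparing compound-exposed mutant yeast with vehicle-exposed cultures. The strain carries alterations in DNA damage repair.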
Assay [4] is described as follows: NCI Yeast Anticancer Drug Screen. Data for the cln2 rad14 strain (AID 165).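 Also: 0% = growth equal to vehicle treated cultures.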 As to conditions: S. cerevisiae cln2 rad14 strain, at 50.0 µM, stronger effect = higher value. The gist of the method: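 Strain: cln2 rad14 yeast, altered in cell cycle control and DNA damage repair. Read-out: growth inhibition vs vehicle.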
Assay [5] can be described thus: NCI Yeast Anticancer Drug Screen. Data for the bub3 strain (AID 167). To be noted: S. cerevisiae bub3 mutant strain, at 50.0 µM, stronger effect = higher value. The gist of the method: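 Steps: expose the mutant yeast strain to compound; grow alongside vehicle-treated cultures; measure growth; express inhibition against the vehicle cultures.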
Assay [6] is described as follows: NCI Yeast Anticancer Drug Screen. Data for the mlh1 rad18 strain (AID 175). To be noted: S. cerevisiae mlh1 rad18 strain growth inhibition; at 50.0 µM; stronger effect = higher value. The gist of the method:
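A repair-deficient yeast strain is exposed to test compound, and growth is scored relative to vehicle-treated controls.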

Consider `CC(C)=CCC(C)c1ccccn1` (stereo unspecified), for which the growth inhibition is -2.45% in assay [1]; 5.5% in assay [2]; 10.3% in assay [3]; -12.8% in assay [4]; 10.9% in assay [5]; -4.2% in assay [6].

As for `O=C(C/C(=N\NC(=O)C[n+]1ccccc1)C(=O)Nc1nc2ccc([N+](=O)[O-])cc2s1)CC(c1ccccc1)c1c(O)c2ccccc2oc1=O` (stereo unspecified), the growth inhibition in assay [1] was 3.65%; in assay [2], -15%; in assay [3], -17.2%; in assay [4], 1.6%; in assay [5], 7.3%; in assay [6], -4.85%.

As for `Cc1cccc(C(=O)NCC(=O)O)c1`, the growth inhibition in assay [1] was -13.8%; in assay [2] it was -3.7%; in assay [3] it was -9.9%; in assay [4], -85.5%; in assay [5], 4.5%; in assay [6], -9.7%.

On to `CCN(CC)CCCNc1nc2ccccc2c2c1ncn2CC(C)C`, for which the growth inhibition is -51% in assay [1]; 5.4% in assay [2]; -20.8% in assay [3]; 27.1% in assay [4]; 13.2% in assay [5]; 6.35% in assay [6].

In the case of `CCCCC(CC)COC(=O)Cc1ccccc1` (stereo unspecified), the growth inhibition in assay [1] is 17.3%; in assay [2], 17.1%; in assay [3], 15.8%; in assay [4], -5.85%; in assay [5] it was 40.1%; in assay [6], 34.7%.

For `O=C(CC(=O)c1cccc([N+](=O)[O-])c1)C(=O)Nc1ccccc1`, the growth inhibition in assay [1] was -30.5%; in assay [2], -28.8%; in assay [3], 14.7%; in assay [4], 11.1%; in assay [5], -8.05%; in assay [6], -5.55%.

On to `O=C1C(=O)C(CCc2ccccc2)C(=O)/C1=C\c1ccccc1` (stereo unspecified), for which the growth inhibition in assay [1] was 4.4%; in assay [2] it was 17.6%; in assay [3], 10.6%; in assay [4], -10.4%; in assay [5], -6.55%; in assay [6] it was 20.2%.

On to `CC(O)(/C=C/c1ccccc1)P(=O)(O)c1ccccc1` (stereo unspecified), for which the growth inhibition in assay [1] was -40%; in assay [2], -13.2%; in assay [3], -29.1%; in assay [4], -13%; in assay [5] it was -13.3%; in assay [6] it was 9.4%.

For `COc1c(Cl)cc(NC(=S)C#N)cc1Cl`, the growth inhibition in assay [1] was 20.2%; in assay [2], 20%; in assay [3], 15.2%; in assay [4], 39.6%; in assay [5], 15.4%; in assay [6], -30.9%.

As for `N/N=C(\N)SCCCCCCS/C(N)=N/N`, the growth inhibition in assay [1] is -10.8%; in assay [2], 2.15%; in assay [3] it was 24%; in assay [4], 41.5%; in assay [5], 39.9%; in assay [6], -5.2%.

For the compound `NC(=S)c1cccc(C(N)=S)n1`, the growth inhibition was 18.7% in assay [1]; 19.9% in assay [2]; 23.9% in assay [3]; -27.9% in assay [4]; 22.6% in assay [5]; 26.6% in assay [6].

For the compound `O=C(O)c1cccc(C#Cc2ccccc2)c1`, the growth inhibition was 16.7% in assay [1]; 5.25% in assay [2]; 12.5% in assay [3]; -15.4% in assay [4]; 4.55% in assay [5]; 25.1% in assay [6].

As to `CC(Cl)(CCl)C(=O)NCNC(=O)C(C)(Cl)CCl` (stereo unspecified), the growth inhibition in assay [1] is 51.5%; in assay [2], 3.8%; in assay [3], 8.2%; in assay [4], -19.1%; in assay [5] it was 15.8%; in assay [6], 28.2%.

Consider `Oc1ccc(-c2csc(Nc3ccccn3)n2)cc1O`, for which the growth inhibition in assay [1] was 98.4% (active); in assay [2], 99% (active); in assay [3], 99% (active); in assay [4], 97.2% (active); in assay [5] it was 97.7% (active); in assay [6], 98.8% (active).

In the case of `O=c1cc[nH]c2ccc(Cl)cc12`, the growth inhibition in assay [1] was -10.2%; in assay [2], 5.3%; in assay [3], -4.4%; in assay [4] it was -33.4%; in assay [5] it was -7.1%; in assay [6] it was -1.45%.

Turning to `CN(CC(=O)c1ccc(Cl)cc1)Cc1cccc2ccccc12`, the growth inhibition was 18.2% in assay [1]; -5.8% in assay [2]; 51.4% in assay [3]; 11.7% in assay [4]; 22.9% in assay [5]; 38.8% in assay [6].

For `CC(C)(C)N=C1CC(C)(C)c2ccccc2C(=Nc2ccccc2)S1`, the growth inhibition is 23.2% in assay [1]; 9.55% in assay [2]; 24.8% in assay [3]; 24.1% in assay [4]; 8.3% in assay [5]; 15.3% in assay [6].

As to `CC1CC=CCC1C(=O)OC/C=C/COC(=O)C1CC=CCC1C` (stereo unspecified), the growth inhibition is 29.4% in assay [1]; -19.9% in assay [2]; 8.65% in assay [3]; -9.9% in assay [4]; 14.9% in assay [5]; -4.65% in assay [6].

Regarding `CC(O)COc1ccc(C(C)(C)C)cc1` (stereo unspecified), the growth inhibition in assay [1] is 3.25%; in assay [2], -4.2%; in assay [3], -2.45%; in assay [4] it was -13%; in assay [5], 10.8%; in assay [6] it was 2.6%.

As for `Cc1ccc(-c2nnc(NC(=O)Nc3ccc(Cl)cc3)o2)cc1`, the growth inhibition in assay [1] was 3.15%; in assay [2] it was -1.45%; in assay [3], 4.3%; in assay [4], -60.6%; in assay [5] it was -13.5%; in assay [6] it was 21.8%.

As for `C=C(C)CC1(C)C(=O)CCC1O` (stereo unspecified), the growth inhibition in assay [1] is -13.7%; in assay [2] it was -15.8%; in assay [3], 3.9%; in assay [4], -30.8%; in assay [5] it was 6.1%; in assay [6], 6.25%.
